{"source": "PubChem BioAssay AID1851", "about": "(National Center for Advancing Translational Sciences (NCATS), 2009)", "note": "“And” between values parts separate entries of the source, which are not always exact repeats. Equal entries are not always repeated. About 5,700 (36%) of roughly 16,000 compounds were called active. Roughly 24% stayed inconclusive and do not appear here. The list shows a part of the results. A number with no mark means an inactive call. Calls follow the shape of the dose curve; as a rule, active = well fitted curve in the direction sought with a large enough effect; inconclusive = small, poorly fitted or top-dose-only effect, or effect the other way; inactive = no such curve, though single readings can be large or run the other way. Square brackets hold non-standard residues; d marks the D form. Peptide text beside a SMILES is read from it. % is scaled to controls: 0 for no effect and ±100 for the full control effect.", "data": [{"molecular_target": "Cytochrome P450 1A2 (Homo sapiens) (UniProt P05177)", "sequence (P05177 whole entry, looked up)": "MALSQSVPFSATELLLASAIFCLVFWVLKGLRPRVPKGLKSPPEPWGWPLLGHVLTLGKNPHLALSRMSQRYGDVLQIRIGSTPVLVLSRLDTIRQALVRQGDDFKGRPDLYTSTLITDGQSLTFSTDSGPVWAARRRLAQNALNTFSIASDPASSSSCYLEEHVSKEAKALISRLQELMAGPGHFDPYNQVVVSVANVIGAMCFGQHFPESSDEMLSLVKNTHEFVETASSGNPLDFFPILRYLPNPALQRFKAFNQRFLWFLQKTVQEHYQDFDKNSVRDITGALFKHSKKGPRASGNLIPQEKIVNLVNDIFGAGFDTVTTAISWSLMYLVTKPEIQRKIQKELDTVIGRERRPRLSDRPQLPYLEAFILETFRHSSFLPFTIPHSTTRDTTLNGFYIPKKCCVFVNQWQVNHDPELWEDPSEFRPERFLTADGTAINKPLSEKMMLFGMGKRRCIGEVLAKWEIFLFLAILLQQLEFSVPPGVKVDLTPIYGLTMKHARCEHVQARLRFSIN", "experiment": "Cytochrome panel assay with activity outcomes", "settings": "recombinant CYP, pro-luciferin dealkylation, luminescence, p450-cyp1a2; series mostly up to 57.1 µM", "values": [{"smiles": "O=C(NCc1ccccc1)C(c1ccncc1)N(C(=O)c1csnn1)C1CC1", "note": "(stereo not given)", "AC50": "inactive"}, {"smiles": "CN(C)Cc1ccccc1-c1cc(N(C)Cc2ccco2)ncn1", "AC50": "15.8 µM (active)"}, {"smiles": "COc1ccc2[nH]cc(CCNc3ccnc(-c4ccoc4)n3)c2c1", "AC50": "0.501 µM (active)"}, {"smiles": "CC1=NCC[N@@+]1(CCc1ccccc1)Cc1ccccc1", "activity, negative = inhibition": "-17.6% [at 11.4 µM]"}, {"smiles": "CCc1ccc(N(C(=O)c2csnn2)C(C(=O)NCc2ccccc2)c2ccco2)cc1", "note": "(stereo not given)", "AC50": "inactive"}, {"smiles": "CC(=O)c1cc2c(cc1NC(=O)c1c(-c3ccccc3)noc1C)OCO2", "AC50": "2.24 µM (active)"}, {"smiles": "CN(C)Cc1ccccc1-c1ccc2ncnc(N(C)C)c2c1", "AC50": "12.6 µM (active)"}, {"smiles": "N=C(N)SCCc1cnc[nH]1", "AC50": "inactive"}, {"smiles": "O=C(N/N=C\\c1cccc(O)c1)c1ccncc1", "activity, negative = inhibition": "-15.7% [at 11.4 µM]"}, {"smiles": "COc1ccc(CNc2ccnc(-c3ccccc3OC)n2)c(OC)c1", "AC50": "5.01 µM (active)"}, {"smiles": "Cn1c(=O)c2c(nc(N3CCN(c4ccccn4)CC3)n2Cc2ccc(Cl)cc2Cl)n(C)c1=O", "AC50": "inactive"}, {"smiles": "CCOc1cccc(/C(O)=C2/C(=O)C(=O)N(Cc3ccco3)C2c2ccncc2)c1", "note": "(stereo not given)", "AC50": "25.1 µM (active)"}, {"smiles": "CCOc1cc(C2CC(=O)c3c(ccc4ccccc34)N2)ccc1O", "note": "(stereo not given)", "AC50": "inactive"}, {"smiles": "COC(=O)C1CSC(C(=O)OC)N1C(=O)Nc1c(C)cccc1C", "note": "(stereo not given)", "AC50": "inactive"}, {"smiles": "CCOc1ccc(/C(O)=C2/C(=O)C(=O)N(CCOCCO)C2c2cccnc2)cc1", "note": "(stereo not given)", "AC50": "inactive"}, {"smiles": "CCOC(=O)CCN1C(=O)[C@H]2[C@@H]3[C@H](O)[C@H](O)CC(=O)[C@H]3CC[C@H]2C1=O", "activity, negative = inhibition": "-2.79% [at 11.4 µM] and -9.9% [at 11.4 µM]"}, {"smiles": "CC1CCN(CCCn2c(=S)[nH]c3ccc(N4CCOCC4)cc3c2=O)CC1", "AC50": "inactive"}, {"smiles": "Clc1ccc(Sc2ccc(/C=N/n3cnnc3)o2)cc1", "AC50": "14.1 µM (active)"}, {"smiles": "Cc1nn(-c2ccccc2)c(N2CCCCC2)c1/C=N/O", "AC50": "1.58 µM (active)"}, {"smiles": "O=C(Nn1cnc2ccccc2c1=O)c1ccc(F)cc1Cl", "AC50": "inactive"}, {"smiles": "COC(=O)N1CCC2(CC1)CCN(C(c1ccccc1)c1ccccc1)CC2", "AC50": "inactive"}, {"smiles": "N/C(=N\\O)c1cn([C@@H]2O[C@@H](CO)[C@H](O)[C@@H]2O)c2ncnc(NO)c12", "activity, negative = inhibition": "-18.7% [at 2.29 µM]"}, {"smiles": "COC(=O)CSc1nnc(C)n1-c1cccc(OC)c1", "AC50": "inactive"}, {"smiles": "CCc1cccc2c3c([nH]c12)[C@@](CC)(CC(=O)O)OCC3", "AC50": "inactive"}, {"smiles": "Cc1nc2cnc(N3CCNCC3)nc2n(Cc2ccc(F)cc2)c1=O", "AC50": "12.6 µM (active)"}, {"smiles": "CC(C)NC(=O)N1CC[C@@]2(CCCN(C(=O)c3cccn3C)C2)C1", "AC50": "inactive"}, {"smiles": "CC(C)(C)C(=O)N1CCc2cc(-c3csc(N)n3)ccc21", "AC50": "7.08 µM (active)"}, {"smiles": "C=C(C)c1cccc(C(C)(C)NC(=O)Nc2cc(C)ccc2OC)c1", "AC50": "11.2 µM (active)"}, {"smiles": "C/C(=N\\NC(=O)c1ccc(Br)cc1)c1ccccc1", "AC50": "1.41 µM (active)"}, {"smiles": "CCN(CC)C(=O)C1CC(=O)N(c2ccc(OC)cc2)C1c1ccc(OC)cc1", "note": "(stereo not given)", "AC50": "inactive"}, {"smiles": "COc1ccc2c(OC)c3ccoc3nc2c1OC", "AC50": "0.0794 µM (active)"}, {"smiles": "Cc1cccc(C)c1NC(=O)N1CCC(N2CCCCC2)CC1", "AC50": "inactive"}, {"smiles": "COc1ccc(C2C(C(=O)N3CCN(C)CC3)c3ccccc3C(=O)N2C2CCCCC2)cc1", "note": "(stereo not given)", "AC50": "inactive"}, {"smiles": "CC(Sc1ccc2c(c1)OCCO2)C(=O)Nc1ncc(Cl)cc1Cl", "note": "(stereo not given)", "AC50": "6.31 µM (active)"}, {"smiles": "c1ccc2c(c1)CCCc1cc(NCCN3CCOCC3)nnc1-2", "AC50": "inactive"}, {"smiles": "O=C(N/N=C1/C[C@@H](O)[C@@H](O)[C@@H]2[C@H]3C(=O)N(c4ccc(F)cc4F)C(=O)[C@@H]3CC[C@@H]12)OCc1ccccc1", "activity, negative = inhibition": "-2.1% [at 11.4 µM]"}, {"smiles": "CCCN(C/C=C\\I)[C@@H]1CCc2cccc(O)c2C1", "AC50": "2.51 µM (active)"}, {"smiles": "Cc1cc(C)cc(N(CC(=O)NCCSc2ccccn2)S(=O)(=O)c2ccccc2)c1", "AC50": "inactive"}, {"smiles": "NCCNCC1CCNCC1", "activity, negative = inhibition": "-3.59% [at 2.29 µM]"}, {"smiles": "N#Cc1ccc(CN2CCC3(CC2)CCN(C(=O)c2cc(C(F)(F)F)cc(C(F)(F)F)c2)CC3)cc1", "AC50": "inactive"}, {"smiles": "COc1ccccc1N1CCN(CCCCN2C(=O)c3ccccc3C2=O)CC1", "AC50": "inactive"}, {"smiles": "Clc1ccc(Cn2c(-c3cccnc3Cl)nc3ccccc32)c(Cl)c1", "AC50": "12.6 µM (active)"}, {"smiles": "CCOc1ccc(-c2cc(CCCC(=O)NCCc3ccc(OC)c(OC)c3OC)no2)cc1", "AC50": "0.0631 µM (active)"}, {"smiles": "COc1ccccc1NC(=O)c1sc2ncn(Cc3ccccc3C)c(=O)c2c1C", "AC50": "3.16 µM (active)"}, {"smiles": "Nc1nc2n[nH]nc2c(=O)[nH]1", "AC50": "inactive"}, {"smiles": "CC(C)(C)Cn1nc(-c2ccc(Cl)cc2)c2c(N)ncnc21", "AC50": "0.158 µM (active)"}, {"smiles": "Clc1ccc2oc(-c3cccnc3)nc2c1", "AC50": "1.41 µM (active)"}, {"smiles": "COCCNc1ccnc(-c2c(C)noc2C)n1", "AC50": "2.51 µM (active)"}, {"smiles": "CCn1c(C)c(C)c2cc(C(=O)Nc3cccc(Cl)c3)ccc21", "AC50": "3.16 µM (active)"}, {"smiles": "CCOC(=O)c1ccc(NC(=O)C2(c3ccc(OC)cc3)CCOCC2)cc1", "AC50": "inactive"}, {"smiles": "O=C1c2cccc3c(Nc4ccccc4Cl)c([N+](=O)[O-])cc(c23)C(=O)N1CCO", "AC50": "1.78 µM (active)"}, {"smiles": "COc1cccc(-c2cncnc2NCc2cccc(C)c2)c1", "AC50": "2 µM (active)"}, {"smiles": "COC(=O)N1CCC2(CC1)CCN(c1cccc(-c3ccccc3)c1)CC2", "AC50": "inactive"}, {"smiles": "COc1ccccc1CNc1ncnc2ccc(-c3ccc4c(c3)OCO4)cc12", "AC50": "0.794 µM (active)"}, {"smiles": "Cc1nnc(-c2cccc(Br)c2)c2cn(-c3ccc(Br)cc3)nc12", "AC50": "0.891 µM (active)"}, {"smiles": "COC(=O)N1CCC2(CC1)CN(c1ccccn1)C2", "AC50": "inactive"}, {"smiles": "O=C1OC(OC2CCCCC2)(c2ccccc2)c2ccccc21", "note": "(stereo not given)", "AC50": "inactive"}, {"smiles": "Cn1cccc1C(=O)N1CCC2(CC1)CN(c1ccncc1)C2", "AC50": "inactive"}, {"smiles": "Cc1ccc(C)c(NC(=O)NCc2ccc(Cl)cc2)c1", "AC50": "0.794 µM (active)"}, {"smiles": "O=C(CNCCO)N1CCc2ccccc21", "AC50": "inactive"}, {"smiles": "CC(=O)Nc1nnc(CCN2CCCCC2)s1", "AC50": "inactive"}, {"smiles": "COC(=O)Cn1c(=O)c2c(nc(Br)n2Cc2ccccc2Cl)n(C)c1=O", "AC50": "inactive"}, {"smiles": "O=C(c1csnn1)N1CCC[C@@]2(CCN(c3ccncc3)C2)C1", "AC50": "inactive"}, {"smiles": "O=C(CCCN1C(=O)C2C3C=CC(C3)C2C1=O)N1CCN(c2ccccc2)CC1", "note": "(stereo not given)", "AC50": "inactive"}, {"smiles": "CC[C@@H](CS(=O)(=O)O)[N+](=O)[O-]", "activity, negative = inhibition": "-0.979% [at 11.4 µM]"}, {"smiles": "C[C@@](N)(Cc1ccc(O)c(O)c1)C(=O)O", "AC50": "inactive"}, {"smiles": "Cc1nc2cnc(N(C)C)nc2n(Cc2ccc(F)cc2)c1=O", "AC50": "2 µM (active)"}, {"smiles": "Cc1noc(C)c1C(=O)N1CCC[C@@]2(CCN(Cc3nccs3)C2)C1", "AC50": "inactive"}, {"smiles": "COC(=O)CSc1ncc(OC)c(OC)n1", "AC50": "inactive"}, {"smiles": "COc1cc(OC)cc(C(=O)NC(=S)Nc2ccc(Cl)c(C(=O)O)c2)c1", "AC50": "inactive"}, {"smiles": "O=c1c(-c2cc(F)cc(F)c2)nc2cncnc2n1C1CC1", "AC50": "1.26 µM (active)"}, {"smiles": "COc1ccc(Cc2ccccc2C(=O)O)c2ccccc12", "activity, negative = inhibition": "2.81% [at 2.29 µM]"}, {"smiles": "O=C(Cc1ccccc1)Nc1nc(=O)c2ccccc2s1", "AC50": "2.24 µM (active)"}, {"smiles": "COc1cccc(C2C3=C(CC(C)(C)CC3=O)OC(N)=C2[N+](=O)[O-])c1", "note": "(stereo not given)", "AC50": "inactive"}, {"smiles": "C=CCN1C(=NC(=O)CC)SC2CS(=O)(=O)CC21", "note": "(stereo not given)", "AC50": "inactive"}, {"smiles": "Clc1ccc(Nc2ncn[nH]2)cc1", "AC50": "4.47 µM (active)"}, {"smiles": "NCC(=O)N[C@H](CO)C(=O)O", "note": "(H-Gly-[dS]-OH)", "activity, negative = inhibition": "-8.79% [at 11.4 µM]"}, {"smiles": "O=S(=O)(/N=C(/Nc1ccc(F)cc1F)c1ccc(Cl)cc1)c1ccccc1", "AC50": "inactive"}, {"smiles": "O=C(Nc1cnn(Cc2ccc(Cl)cc2Cl)c1)c1cc(-c2cccs2)on1", "AC50": "2.51 µM (active)"}, {"smiles": "COc1cccc(N2CCN(C(=O)Nc3ccc4c(c3)NC(=O)CO4)CC2)c1", "AC50": "inactive"}, {"smiles": "CCOc1cc2[nH]c(=S)n(CCCC(=O)NCc3ccco3)c(=O)c2cc1OCC", "AC50": "inactive"}, {"smiles": "Nc1nnc(C(c2ccccc2)c2ccccc2)s1", "AC50": "inactive"}, {"smiles": "CCOC(=O)[C@@H](O)Cc1cnc2ccccc2n1", "AC50": "3.16 µM (active)"}, {"smiles": "COc1cc(C(=O)NCc2cccc3ccccc23)cc(Cl)c1OC", "AC50": "10 µM (active)"}, {"smiles": "O=c1c(-c2cccc(F)c2)nc2cncnc2n1C1CC1", "AC50": "1.58 µM (active)"}, {"smiles": "CC(C)(C)c1nnc(NC(=O)c2cc(-c3ccccc3)nc3ccccc23)s1", "AC50": "inactive"}, {"smiles": "CCOC(=O)c1ccc(S(=O)(=O)N2CCN(C)CC2)cc1", "AC50": "inactive"}, {"smiles": "CCCNC(=O)CC(NS(=O)(=O)c1ccc(Cl)cc1)c1ccco1", "note": "(stereo not given)", "AC50": "inactive"}, {"smiles": "COc1ccc(CC(=O)O/N=C(\\N)Cc2ccc(OC)cc2)cc1", "AC50": "inactive"}, {"smiles": "O=C1COC(c2ccccc2O)=NN1CCCN1CCCC1", "activity, negative = inhibition": "-13.6% [at 11.4 µM]"}, {"smiles": "CCC(=O)Nc1ccc(/C(C)=N\\NS(=O)(=O)c2ccc(C)cc2)cc1", "AC50": "25.1 µM (active)"}, {"smiles": "Cc1cc(C)c(NC(=O)C2CCCN2C)c(C)c1", "note": "(stereo not given)", "AC50": "inactive"}, {"smiles": "COc1ccccc1OCC(=O)N/N=C1/SCC(=O)N1Cc1ccccc1", "AC50": "5.01 µM (active)"}, {"smiles": "CC1(C)CC(=O)C2=C(C1)N(Cc1ccccc1)C(=O)C2(O)C(F)(F)F", "note": "(stereo not given)", "AC50": "inactive"}, {"smiles": "O=C(O)CCSc1ncnc2nc[nH]c12", "activity, negative = inhibition": "-3.4% [at 11.4 µM]"}]}]}
